This note sets out measurements from PubChem BioAssay (NCI).

This is part of a sample that, as a whole, favours compounds with a hit. Of some 83,000 tested, about 20% had one in any assay.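 For each line, cells grew in 96-well plates with the test compound present at a single concentration for 48 hours.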 The source made the active and inactive calls.

The assay deals with NCI-H460 lung. Kind of assay: NCI-60 one-dose screen, 48 h (100 = growth as untreated, 0 = no growth, -100 = all killed). The following applies: 10 µM unless noted. How it is done: Growth inhibition of the NCI-H460 human Non-Small Cell Lung tumor cell line is measured as a screen for anti-cancer activity. Cells are grown in 96 well plates and exposed to the test compound for 48 hours. Compounds are tested at a single concentration, which is 10^-5 M for most compounds. The reported endpoint is percent growth (GI% or GIPRCNT), where numbers from 0 - 100% represent growth inhibition, and numbers from -100% - 0 represent cell death. For example, a value of 40 represents 60% growth inhibition. A value of 0 means no net growth occurred over the course of the experiment. A value of -40 indicates 40% of cells at the beginning of the experiment died by the end of the experiment. A value of -100 means all cells are dead at the end of the experiment.
NCI-60 Human Tumor Cell Lines Screen was performed using the standard one-dose NCI protocol, which is described in more detail at https://dtp.cancer.gov/discovery_development/nci-60/default.htm.
Compounds with GIPRCNT values below 10 were considered active. Activity score was based on GIPRCNT using the following formula: […]
Score is 0 for GIPRCNT values of 100 or above, 50 for GIPRCNT values of 0, and 100 for GIPRCNT values of -100.
Take `O=C(CSc1nnc(-c2cc3c([nH]c4ccccc43)c(-c3cccc(O)c3)n2)n1-c1ccccc1)c1ccccc1`: the growth is 65.3% (inactive). As to `c1ccc([Se]CCCN2CCN(CCC[Se]c3ccccc3)CC2)cc1`, the growth is 103% (inactive). Consider `O=C(Nc1ccc(-n2ccc3c(NC(=O)c4ccccc4)nccc32)cc1)Nc1cccc(C(F)(F)F)c1`, for which the growth is 34.3% (inactive).

Take `OC[C@@H](O)C(O[C@@H]1O[C@H](CO)[C@H](O)[C@H](O)[C@H]1O)[C@H](O)[C@@H](O)CO` (stereo not given in full): the growth is 108% (inactive). In the case of `C=C1C(=O)O[C@H]2[C@H]1CC/C(COC(=O)OC/C1=C/CC[C@@]3(C)O[C@H]3[C@H]3OC(=O)[C@@H](CN(C)C)[C@@H]3CC1)=C\CC[C@@]1(C)O[C@@H]21` it was 80.1% (inactive). The result for `O=S(=O)(Nc1cccc2cc(OS(=O)(=O)c3ccccc3)ccc12)c1ccccc1` reads 29.7% (inactive); that for `CCN(CC)CC(=O)Nc1c(C)cccc1C`, 112% (inactive). On to `O=C(Nc1ccc(-n2ccc3c(NC(=O)c4ccccc4)ncnc32)cc1)c1cccc(C(F)(F)F)c1`, for which the growth was 10.2% (inactive). As for `Clc1ccc2c(c1)nnn1c3ncccc3c(Br)c21`, the growth is 78.6% (inactive). In the case of `C[C@H]1C=C(C[C@@H](O)CCCCCCCCCC[C@@H](O)[C@H]2CCC(=O)O2)C(=O)O1` it was 113% (inactive); in that of `S=c1[nH]nc(Cn2c3ccccc3c3ccncc32)o1`, 100% (inactive); in that of `C=C1C(=O)O[C@H]2[C@H]1CC/C(C(=O)NCCOCCOCC(=O)Nc1ccc(OC)c(C(N)=O)c1O)=C\CC[C@@]1(C)O[C@@H]21`, 106% (inactive).

As for `CS(=O)(=O)OCC(COS(C)(=O)=O)C(c1ccccc1)c1ccccc1`, the growth was 110% (inactive). Turning to `N#Cc1c(N)nc(Cl)c(C#N)c1C(=O)c1ccccc1`, the growth is 61.5% (inactive). On to `Nc1nc(-c2cc3c(cc2Cl)NC(=O)/C3=C/c2ccccc2)cs1`, for which the growth was 56.8% (inactive). `Cc1c(C(C)(C)C)cc(C(C)(C)C)c2c1CN(C)CO2`: the growth was 123% (inactive). As for `COc1cc(/C=C/C(=O)c2ccc(Oc3ncnc4ccccc34)cc2)cc(OC)c1OC`, the growth is 84.5% (inactive). As to `COc1ccccc1NC(=O)COc1ccc(/C=C2/Oc3cc4occc4c(OC)c3C2=O)cc1OC`, the growth is 114% (inactive).

For the compound `CC1(C)N=C(N)N=C(N)N1c1cccc(CCCCc2ccccc2)c1`, the growth is 0.878% (active). For the compound `CCNc1ncnc2n[nH]nc12`, the growth is 103% (inactive). For `C=C1C(=O)O[C@H]2[C@H]1CC/C(COC(=O)c1cc(OC)c(OC)c(OC)c1)=C\CC[C@@]1(C)O[C@@H]21`, the growth was 16.1% (inactive). In the case of `COc1cc(/C=C/C(=O)c2c(C)n([O-])c3cc(C)c(C)cc3[n+]2=O)cc(OC)c1OC` it was 35.4% (inactive). As to `CN(CCNCc1ccccn1)CCNCc1ccccn1`, the growth was -7.2% (active). In the case of `COc1ccc(-c2nn(-c3ccc(NC(=O)Nc4ccc(Cl)c(C(F)(F)F)c4)cc3)cc2-c2ccncc2)cc1Cl` it was -28.2% (active). For the compound `COc1cc2c(cc1OC)-c1c(oc3c4c(ccc3c1=O)OC(C)(C)C=C4)CO2`, the growth is 77.1% (inactive).

As for `COc1ccc(C[C@H](N)C(=O)N[C@@H]2[C@@H](CO)OC(n3cnc4c(N(C)C)ncnc43)[C@@H]2O)cc1` (stereo not given in full), the growth was -67% (active). Consider `COc1ccc(CCNC=O)cc1OC`, for which the growth was 102% (inactive). As for `CCC1(C(N)=O)CC2C=CC1CC2` (stereo not given), the growth was 113% (inactive).

For the compound `COc1ccc(/C(=C/c2cc(OC)c(OC)c(OC)c2)[N+](=O)[O-])cc1`, the growth was 13% (inactive).

With `CCC1S/C(=N\N=C(/C)c2cccs2)N(c2ccccc2)C1=O` (stereo not given), the growth is 112% (inactive). In the case of `O=C(Nc1ccc(-n2cc(-c3ccncc3)c(-c3ccc(O)c(Cl)c3)n2)cc1)c1ccc(Cl)c(C(F)(F)F)c1` it was 8.06% (active). `CCCCCCCCCCCCCCCCCCNCc1ccc(Cl)cc1`: the growth is -71.6% (active). In the case of `CC(C)(CCN=C(N)Nc1ccccn1)c1ccc(C(F)(F)F)cc1` it was 18.3% (inactive); in that of `COc1ccc(Cl)cc1NC(=O)c1cc2c(n1C)-c1nc(NC(=O)C(C)C)sc1CC2`, 94% (inactive); in that of `CCCCCCCCN(CCCCCCCC)CC(O)c1cc(-c2ccccc2)nc2ccc(OC)cc12` (stereo not given), 98.9% (inactive).

As for `O=c1[nH]ccc2nc(N3CCC(O)CC3)nc(Nc3cccc(C(F)(F)F)c3)c12`, the growth is 73.4% (inactive). In the case of `COC(=O)c1ccc(NC(N)=NCC(C)(C)COc2ccc(C(F)(F)F)cc2)nc1` it was 38.8% (inactive). Regarding `COc1ccc(-c2coc3c(CO)c(O)ccc3c2=O)cc1`, the growth is 32.7% (inactive). The result for `COc1ccc(-c2nnc(NC(=O)CN3CCN(c4cc5c(cc4F)c(=O)c(C(=O)O)cn5C4CC4)CC3)s2)cc1OC` reads 101% (inactive); that for `O=S(c1ccccc1)c1ccc2nnnn2n1` (stereo not given), 103% (inactive).
